Measured values taken from ChEMBL document CHEMBL1961873, “Compounds: GSK PKIS; Assays: Nanosyn kinase panel” (2012).

Legend:
[1] = target: T1, 3-phosphoinositide-dependent protein kinase 1 (Homo sapiens) (UniProt O15530); conditions: at 0.1 µM;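 note: values are mean inhibition of PDK1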
T1 sequence (whole entry): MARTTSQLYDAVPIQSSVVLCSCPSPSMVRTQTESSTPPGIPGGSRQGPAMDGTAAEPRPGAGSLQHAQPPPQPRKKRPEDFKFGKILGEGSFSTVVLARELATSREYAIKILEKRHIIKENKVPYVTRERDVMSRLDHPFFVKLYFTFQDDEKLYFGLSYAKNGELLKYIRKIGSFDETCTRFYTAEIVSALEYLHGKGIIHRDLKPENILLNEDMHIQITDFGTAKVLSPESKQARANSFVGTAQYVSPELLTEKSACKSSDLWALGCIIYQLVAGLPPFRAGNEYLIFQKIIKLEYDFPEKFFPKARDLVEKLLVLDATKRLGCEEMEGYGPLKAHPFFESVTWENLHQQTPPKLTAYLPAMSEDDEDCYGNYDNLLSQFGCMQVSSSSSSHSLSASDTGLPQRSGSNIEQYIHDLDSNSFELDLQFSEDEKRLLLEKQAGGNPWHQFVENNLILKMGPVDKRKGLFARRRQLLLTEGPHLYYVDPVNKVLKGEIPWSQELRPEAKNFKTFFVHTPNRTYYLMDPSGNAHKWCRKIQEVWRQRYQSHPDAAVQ

[2] = target: cAMP-dependent protein kinase catalytic subunit alpha (Homo sapiens) (UniProt P17612); conditions: at 0.1 µM
[3] = target: cAMP-dependent protein kinase catalytic subunit alpha (Homo sapiens) (UniProt P17612); conditions: at 1 µM
[4] = target: Protein kinase C alpha type (Homo sapiens) (UniProt P17252); conditions: at 0.1 µM
[5] = target: Protein kinase C alpha type (Homo sapiens) (UniProt P17252); conditions: at 1 µM
[6] = target: Protein kinase C beta type (Homo sapiens) (UniProt P05771); conditions: at 0.1 µM
Sequence of Protein kinase C beta type (Homo sapiens) (P05771 2-671 limits assumed): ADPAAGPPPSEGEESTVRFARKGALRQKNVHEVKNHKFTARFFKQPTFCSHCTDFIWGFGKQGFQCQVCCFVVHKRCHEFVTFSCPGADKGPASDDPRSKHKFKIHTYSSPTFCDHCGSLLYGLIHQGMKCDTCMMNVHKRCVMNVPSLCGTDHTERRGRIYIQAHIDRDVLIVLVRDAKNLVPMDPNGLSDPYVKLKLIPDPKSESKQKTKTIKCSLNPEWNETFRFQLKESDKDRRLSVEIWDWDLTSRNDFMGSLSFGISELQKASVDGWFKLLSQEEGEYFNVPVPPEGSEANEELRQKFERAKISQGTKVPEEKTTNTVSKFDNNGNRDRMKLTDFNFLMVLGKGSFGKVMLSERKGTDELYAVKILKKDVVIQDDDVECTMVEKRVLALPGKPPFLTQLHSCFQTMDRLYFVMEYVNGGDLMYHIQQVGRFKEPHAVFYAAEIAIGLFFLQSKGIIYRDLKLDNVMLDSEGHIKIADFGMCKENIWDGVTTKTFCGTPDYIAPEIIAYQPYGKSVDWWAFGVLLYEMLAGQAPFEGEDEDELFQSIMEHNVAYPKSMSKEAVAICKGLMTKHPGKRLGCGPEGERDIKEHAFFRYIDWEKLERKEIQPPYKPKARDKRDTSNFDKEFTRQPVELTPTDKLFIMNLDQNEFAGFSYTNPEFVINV

[7] = target: Protein kinase C beta type (Homo sapiens) (UniProt P05771); conditions: at 1 µM
[8] = target: Protein kinase C eta type (Homo sapiens) (UniProt P24723); conditions: at 0.1 µM
Sequence of Protein kinase C eta type (Homo sapiens) (P24723 whole entry): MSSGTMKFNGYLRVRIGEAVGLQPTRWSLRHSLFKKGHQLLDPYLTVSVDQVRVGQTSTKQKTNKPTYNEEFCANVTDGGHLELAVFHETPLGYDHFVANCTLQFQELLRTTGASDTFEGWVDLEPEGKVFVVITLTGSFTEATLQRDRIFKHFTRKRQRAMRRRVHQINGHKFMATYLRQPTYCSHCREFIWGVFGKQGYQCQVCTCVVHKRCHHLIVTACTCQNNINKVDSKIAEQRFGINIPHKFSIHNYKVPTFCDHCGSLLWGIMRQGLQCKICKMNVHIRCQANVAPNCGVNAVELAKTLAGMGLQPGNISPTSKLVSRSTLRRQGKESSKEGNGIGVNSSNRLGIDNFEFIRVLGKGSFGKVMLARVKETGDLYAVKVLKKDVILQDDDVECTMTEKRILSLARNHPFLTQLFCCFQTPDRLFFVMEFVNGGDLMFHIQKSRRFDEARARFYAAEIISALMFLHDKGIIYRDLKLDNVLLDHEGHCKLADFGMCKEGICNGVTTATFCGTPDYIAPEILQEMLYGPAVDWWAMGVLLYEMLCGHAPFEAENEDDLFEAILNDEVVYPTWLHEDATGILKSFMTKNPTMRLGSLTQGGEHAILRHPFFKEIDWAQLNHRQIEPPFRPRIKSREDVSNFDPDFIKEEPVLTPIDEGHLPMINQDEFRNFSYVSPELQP

[9] = target: Protein kinase C eta type (Homo sapiens) (UniProt P24723); conditions: at 1 µM
[10] = target: Protein kinase C gamma type (Homo sapiens) (UniProt P05129); conditions: at 0.1 µM
[11] = target: Protein kinase C gamma type (Homo sapiens) (UniProt P05129); conditions: at 1 µM
[12] = target: T2, Protein kinase C iota type (Homo sapiens) (UniProt P41743); conditions: at 0.1 µM
T2 sequence (whole entry): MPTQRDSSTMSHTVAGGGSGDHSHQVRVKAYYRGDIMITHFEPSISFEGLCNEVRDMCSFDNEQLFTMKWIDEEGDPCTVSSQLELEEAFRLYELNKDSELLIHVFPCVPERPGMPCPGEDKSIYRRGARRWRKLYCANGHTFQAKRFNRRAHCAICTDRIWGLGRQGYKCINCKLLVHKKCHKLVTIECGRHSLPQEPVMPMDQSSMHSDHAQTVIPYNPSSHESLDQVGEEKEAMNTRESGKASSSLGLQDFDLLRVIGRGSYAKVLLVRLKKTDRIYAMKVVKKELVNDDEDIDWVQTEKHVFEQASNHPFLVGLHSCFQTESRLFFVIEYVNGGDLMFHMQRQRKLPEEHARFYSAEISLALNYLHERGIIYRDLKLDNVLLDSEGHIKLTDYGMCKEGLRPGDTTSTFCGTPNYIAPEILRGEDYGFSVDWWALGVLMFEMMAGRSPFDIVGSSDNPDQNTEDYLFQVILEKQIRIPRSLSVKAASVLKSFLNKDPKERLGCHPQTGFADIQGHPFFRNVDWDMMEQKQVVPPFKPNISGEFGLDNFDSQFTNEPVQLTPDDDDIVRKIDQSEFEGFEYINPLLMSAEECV

[13] = target: T2, Protein kinase C iota type (Homo sapiens); conditions: at 1 µM
[14] = target: Protein kinase C theta type (Homo sapiens) (UniProt Q04759); conditions: at 0.1 µM
Sequence of Protein kinase C theta type (Homo sapiens) (Q04759 whole entry, looked up): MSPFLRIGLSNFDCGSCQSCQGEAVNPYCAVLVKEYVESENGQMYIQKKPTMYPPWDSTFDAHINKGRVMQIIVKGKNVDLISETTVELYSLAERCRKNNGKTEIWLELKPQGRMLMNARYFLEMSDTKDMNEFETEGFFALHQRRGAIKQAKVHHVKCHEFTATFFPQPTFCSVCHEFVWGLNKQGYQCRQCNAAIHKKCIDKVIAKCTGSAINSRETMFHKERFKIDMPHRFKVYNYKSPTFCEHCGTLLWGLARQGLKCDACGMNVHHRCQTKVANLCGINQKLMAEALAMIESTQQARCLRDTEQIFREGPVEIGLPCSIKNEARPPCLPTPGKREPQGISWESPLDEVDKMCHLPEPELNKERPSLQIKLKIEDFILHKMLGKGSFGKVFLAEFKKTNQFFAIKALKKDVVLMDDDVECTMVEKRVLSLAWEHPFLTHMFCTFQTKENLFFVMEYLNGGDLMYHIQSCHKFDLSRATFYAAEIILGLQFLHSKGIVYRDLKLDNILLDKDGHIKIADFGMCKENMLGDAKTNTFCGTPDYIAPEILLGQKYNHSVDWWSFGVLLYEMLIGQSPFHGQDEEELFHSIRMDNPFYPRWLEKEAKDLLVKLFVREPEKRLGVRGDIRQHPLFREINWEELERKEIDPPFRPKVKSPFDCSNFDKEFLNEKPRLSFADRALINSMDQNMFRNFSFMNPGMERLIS

[15] = target: Protein kinase C theta type (Homo sapiens) (UniProt Q04759); conditions: at 1 µM
[16] = target: Protein kinase C beta type (Homo sapiens) (UniProt P05771); conditions: at 0.1 µM; remark: listed apart in the source
[17] = target: Protein kinase C beta type (Homo sapiens) (UniProt P05771); conditions: at 1 µM; remark: listed apart in the source
[18] = target: T3, Serine/threonine-protein kinase D1 (Homo sapiens) (UniProt Q15139); conditions: at 0.1 µM
T3 sequence (whole entry): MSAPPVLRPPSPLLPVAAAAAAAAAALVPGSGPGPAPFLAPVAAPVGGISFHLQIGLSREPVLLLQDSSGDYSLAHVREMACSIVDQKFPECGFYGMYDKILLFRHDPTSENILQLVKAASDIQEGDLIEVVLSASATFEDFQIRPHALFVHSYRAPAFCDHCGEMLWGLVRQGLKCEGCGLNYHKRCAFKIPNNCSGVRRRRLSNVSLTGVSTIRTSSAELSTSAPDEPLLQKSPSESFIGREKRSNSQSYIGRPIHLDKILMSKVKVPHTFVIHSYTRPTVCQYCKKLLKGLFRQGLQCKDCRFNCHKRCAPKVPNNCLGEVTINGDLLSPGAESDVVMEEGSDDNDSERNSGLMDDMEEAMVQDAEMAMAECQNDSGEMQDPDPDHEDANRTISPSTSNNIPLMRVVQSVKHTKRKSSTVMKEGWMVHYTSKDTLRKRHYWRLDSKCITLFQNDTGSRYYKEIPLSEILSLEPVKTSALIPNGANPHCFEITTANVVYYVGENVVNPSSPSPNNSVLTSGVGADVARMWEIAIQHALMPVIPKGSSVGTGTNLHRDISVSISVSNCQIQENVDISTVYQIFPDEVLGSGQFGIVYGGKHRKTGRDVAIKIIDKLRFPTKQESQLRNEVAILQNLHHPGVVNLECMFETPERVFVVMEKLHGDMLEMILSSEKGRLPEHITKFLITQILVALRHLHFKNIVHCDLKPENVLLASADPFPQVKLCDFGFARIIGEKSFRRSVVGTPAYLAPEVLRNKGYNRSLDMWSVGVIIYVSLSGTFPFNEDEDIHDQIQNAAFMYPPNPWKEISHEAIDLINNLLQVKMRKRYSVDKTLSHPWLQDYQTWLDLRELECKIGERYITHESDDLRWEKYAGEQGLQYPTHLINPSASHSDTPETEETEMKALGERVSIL

[19] = target: T3, Serine/threonine-protein kinase D1 (Homo sapiens); conditions: at 1 µM
[20] = target: T4, Serine/threonine-protein kinase D2 (Homo sapiens) (UniProt Q9BZL6); conditions: at 0.1 µM;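 note: reported percent inhibition values are means, part of the GSK PKIS kinase panel screen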
T4 sequence (whole entry): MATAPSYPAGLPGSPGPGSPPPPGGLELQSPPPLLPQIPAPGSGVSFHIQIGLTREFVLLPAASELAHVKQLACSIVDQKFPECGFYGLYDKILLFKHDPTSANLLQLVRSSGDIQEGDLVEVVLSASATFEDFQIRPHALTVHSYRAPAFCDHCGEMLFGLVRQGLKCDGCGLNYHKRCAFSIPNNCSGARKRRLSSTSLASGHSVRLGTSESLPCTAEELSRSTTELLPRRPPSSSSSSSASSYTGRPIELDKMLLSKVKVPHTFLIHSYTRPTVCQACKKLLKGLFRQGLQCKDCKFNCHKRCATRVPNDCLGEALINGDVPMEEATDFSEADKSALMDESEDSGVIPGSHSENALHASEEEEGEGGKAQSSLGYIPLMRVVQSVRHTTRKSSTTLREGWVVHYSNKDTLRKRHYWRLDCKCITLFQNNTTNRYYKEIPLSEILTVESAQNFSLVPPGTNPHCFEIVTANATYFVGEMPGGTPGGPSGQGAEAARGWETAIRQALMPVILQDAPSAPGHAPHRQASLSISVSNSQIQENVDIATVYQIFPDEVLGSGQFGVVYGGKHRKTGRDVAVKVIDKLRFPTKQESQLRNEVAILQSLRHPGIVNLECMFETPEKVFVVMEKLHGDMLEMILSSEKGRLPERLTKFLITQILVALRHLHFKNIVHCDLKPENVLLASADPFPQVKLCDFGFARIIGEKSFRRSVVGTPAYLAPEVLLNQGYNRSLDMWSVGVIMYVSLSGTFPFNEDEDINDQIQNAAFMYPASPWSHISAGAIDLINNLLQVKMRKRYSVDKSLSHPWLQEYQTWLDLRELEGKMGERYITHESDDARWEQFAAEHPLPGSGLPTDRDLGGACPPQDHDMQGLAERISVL

Compound: NC(=O)Cc1ccccc1Oc1nccc(-c2c(-c3ccc(F)cc3)ncn2C2CCNCC2)n1
- inhibition [1]: 1.03%
- inhibition [2]: 1.37%
- inhibition [3]: 0.93%
- inhibition [4]: 0.35%
- inhibition [5]: 1.51%
- inhibition [6]: -0.44%
- inhibition [7]: 3.18%
- inhibition [8]: 3.28%
- inhibition [9]: 0.22%
- inhibition [10]: 4.12%
- inhibition [11]: 0.76%
- inhibition [12]: 0%
- inhibition [13]: 0.16%
- inhibition [14]: 0.43%
- inhibition [15]: -0.38%
- inhibition [16]: 1.22%
- inhibition [17]: 3.91%
- inhibition [18]: 4.86%
- inhibition [19]: 8.87%
- inhibition [20]: 4.63%

Compound: O=C1Nc2ccccc2/C1=C/Nc1ccc(-n2cncn2)cc1
- inhibition [1]: 2.38%
- inhibition [2]: 1.48%
- inhibition [3]: 4.31%
- inhibition [4]: 0.43%
- inhibition [5]: 1.82%
- inhibition [6]: 0.83%
- inhibition [7]: 2.25%
- inhibition [8]: 8.55%
- inhibition [9]: 5.57%
- inhibition [10]: 0.54%
- inhibition [11]: 2.93%
- inhibition [12]: 2.78%
- inhibition [13]: 2.15%
- inhibition [14]: 2.93%
- inhibition [15]: 4.7%
- inhibition [16]: 1.94%
- inhibition [17]: 4.54%
- inhibition [18]: 5.12%
- inhibition [19]: 7.88%
- inhibition [20]: 6.14%

Compound: Cc1ccc(NC(=O)c2ccoc2)cc1-c1ccc(C(=O)NCC2CC2)cc1
- inhibition [1]: 0.18%
- inhibition [2]: 2.1%
- inhibition [3]: 2.23%
- inhibition [4]: -0.03%
- inhibition [5]: 0.82%
- inhibition [6]: 1.84%
- inhibition [7]: 1.76%
- inhibition [8]: 4.75%
- inhibition [9]: 3.88%
- inhibition [10]: -1.55%
- inhibition [11]: -0.41%
- inhibition [12]: 1.53%
- inhibition [13]: -0.02%
- inhibition [14]: 0.79%
- inhibition [15]: 0.76%
- inhibition [16]: -0.21%
- inhibition [17]: 0.92%
- inhibition [18]: 3.2%
- inhibition [19]: 2.32%
- inhibition [20]: 2.39%

Compound: CN(c1ccc(NC(=O)Nc2c(Cl)cccc2Cl)cc1)c1ccnc(Nc2cccc(CS(C)(=O)=O)c2)n1
- inhibition [1]: 9.04%
- inhibition [2]: 2.36%
- inhibition [3]: 3.01%
- inhibition [4]: 1.14%
- inhibition [5]: 2.02%
- inhibition [6]: 0.67%
- inhibition [7]: 1.35%
- inhibition [8]: 1.33%
- inhibition [9]: 3.8%
- inhibition [10]: 3.61%
- inhibition [11]: 6.65%
- inhibition [12]: 1.27%
- inhibition [13]: 1.5%
- inhibition [14]: 2.22%
- inhibition [15]: 3.24%
- inhibition [16]: 0.41%
- inhibition [17]: 3.24%
- inhibition [18]: 2.4%
- inhibition [19]: 1.18%
- inhibition [20]: 0.57%

Compound: C[C@@H](Oc1cc(-n2cnc3ccc(OCC4CCN(C)CC4)cc32)sc1C(N)=O)c1ccccc1Cl
- inhibition [1]: 2.77%
- inhibition [2]: 3.4%
- inhibition [3]: -1.07%
- inhibition [4]: 1.11%
- inhibition [5]: 5.2%
- inhibition [6]: 1.4%
- inhibition [7]: 3.67%
- inhibition [8]: 5.52%
- inhibition [9]: 5.34%
- inhibition [10]: 3.17%
- inhibition [11]: 6.3%
- inhibition [12]: 1.84%
- inhibition [13]: 2.7%
- inhibition [14]: 4.47%
- inhibition [15]: 15.3%
- inhibition [16]: 3.47%
- inhibition [17]: 11.6%
- inhibition [18]: 6.16%
- inhibition [19]: 12%
- inhibition [20]: 7.73%

Compound: O=C(Nc1n[nH]c2cc(-c3ccccc3)ccc12)C1CC1
- inhibition [1]: 1.51%
- inhibition [2]: 1.89%
- inhibition [3]: 2.35%
- inhibition [4]: 0.99%
- inhibition [5]: 1.87%
- inhibition [6]: -0.78%
- inhibition [7]: 4.47%
- inhibition [8]: 2.72%
- inhibition [9]: 2.77%
- inhibition [10]: 1.69%
- inhibition [11]: 1.52%
- inhibition [12]: 2.86%
- inhibition [13]: 3.51%
- inhibition [14]: 2.7%
- inhibition [15]: 1.97%
- inhibition [16]: 1.8%
- inhibition [17]: 3.32%
- inhibition [18]: 4.43%
- inhibition [19]: 5.64%
- inhibition [20]: 4.79%

Compound: COc1ccc2cc(-c3c(-c4ccncc4)nc(-c4ccc(S(C)(=O)=O)cc4C)n3C)ccc2c1
- inhibition [1]: 0.71%
- inhibition [2]: 8.44%
- inhibition [3]: 29.8%
- inhibition [4]: 1.11%
- inhibition [5]: 6.73%
- inhibition [6]: 2.3%
- inhibition [7]: 14.5%
- inhibition [8]: 7.27%
- inhibition [9]: 7.65%
- inhibition [10]: 2.09%
- inhibition [11]: 7.85%
- inhibition [12]: 3.93%
- inhibition [13]: 3.45%
- inhibition [14]: 2.19%
- inhibition [15]: 5.03%
- inhibition [16]: 3.45%
- inhibition [17]: 9.63%
- inhibition [18]: 4.08%
- inhibition [19]: 4.53%
- inhibition [20]: 4.88%

Compound: NC(=O)c1cc(-c2ccncc2)cc(-c2ccccc2)c1N
- inhibition [1]: 2.16%
- inhibition [2]: 2.43%
- inhibition [3]: 6.13%
- inhibition [4]: 1.21%
- inhibition [5]: 4.38%
- inhibition [6]: 1.43%
- inhibition [7]: 1.87%
- inhibition [8]: 5.05%
- inhibition [9]: 7.89%
- inhibition [10]: -0.73%
- inhibition [11]: 4.29%
- inhibition [12]: 2.83%
- inhibition [13]: 4.85%
- inhibition [14]: 2.27%
- inhibition [15]: 4.49%
- inhibition [16]: 1.9%
- inhibition [17]: 2.02%
- inhibition [18]: 4.07%
- inhibition [19]: 6.39%
- inhibition [20]: 5.01%
